We go through 12 molecules from article PMC12529666, “Dysregulation of AGO2-miRNA dynamics underlies the AGO2-associated Lessel–Kreienkamp syndrome”.

The labels stand for the following.
B1: GCGTTCTG (ssRNA)
RNA 1: GAGUUCUACAGUCCGACGAUCCCAACGCGUUCUGCACCUGGAAUUCUCGGGUGCCAA
RNA 2: UGGAGUGUGACAAUGGUGUUUG
DNA 1: GATCGTCGGACTGTAGAACTC
DNA 2: TTGGCACCCGAGAATTCCA
modifications: constant regions annealed to DNA blockers; guide miR-122 5' phosphate
B2: ATATCCTG (ssRNA)
RNA 1: GAGUUCUACAGUCCGACGAUCCCAACAUAUCCUGCACCUGGAAUUCUCGGGUGCCAA
RNA 2: UGGAGUGUGACAAUGGUGUUUG
DNA 1: GATCGTCGGACTGTAGAACTC
DNA 2: TTGGCACCCGAGAATTCCA
modifications: constant regions annealed to DNA blockers; guide miR-122 5' phosphate
B3: ATGTCTTG (ssRNA)
RNA 1: GAGUUCUACAGUCCGACGAUCCCAACAUGUCUUGCACCUGGAAUUCUCGGGUGCCAA
RNA 2: UGGAGUGUGACAAUGGUGUUUG
DNA 1: GATCGTCGGACTGTAGAACTC
DNA 2: TTGGCACCCGAGAATTCCA
modifications: constant regions annealed to DNA blockers; guide miR-122 5' phosphate
B4: GTATCCCG (ssRNA)
RNA 1: GAGUUCUACAGUCCGACGAUCCCAACGUAUCCCGCACCUGGAAUUCUCGGGUGCCAA
RNA 2: UGGAGUGUGACAAUGGUGUUUG
DNA 1: GATCGTCGGACTGTAGAACTC
DNA 2: TTGGCACCCGAGAATTCCA
modifications: constant regions annealed to DNA blockers; guide miR-122 5' phosphate
B5: GTGTTCTG (ssRNA)
RNA 1: GAGUUCUACAGUCCGACGAUCCCAACGUGUUCUGCACCUGGAAUUCUCGGGUGCCAA
RNA 2: UGGAGUGUGACAAUGGUGUUUG
DNA 1: GATCGTCGGACTGTAGAACTC
DNA 2: TTGGCACCCGAGAATTCCA
modifications: constant regions annealed to DNA blockers; guide miR-122 5' phosphate
B6: ATGCCCTG (ssRNA)
RNA 1: GAGUUCUACAGUCCGACGAUCCCAACAUGCCCUGCACCUGGAAUUCUCGGGUGCCAA
RNA 2: UGGAGUGUGACAAUGGUGUUUG
DNA 1: GATCGTCGGACTGTAGAACTC
DNA 2: TTGGCACCCGAGAATTCCA
modifications: constant regions annealed to DNA blockers; guide miR-122 5' phosphate
B7: ACATCTCG (ssRNA)
RNA 1: GAGUUCUACAGUCCGACGAUCCCAACACAUCUCGCACCUGGAAUUCUCGGGUGCCAA
RNA 2: UGGAGUGUGACAAUGGUGUUUG
DNA 1: GATCGTCGGACTGTAGAACTC
DNA 2: TTGGCACCCGAGAATTCCA
modifications: constant regions annealed to DNA blockers; guide miR-122 5' phosphate
B8: ACGCCCCG (ssRNA)
RNA 1: GAGUUCUACAGUCCGACGAUCCCAACACGCCCCGCACCUGGAAUUCUCGGGUGCCAA
RNA 2: UGGAGUGUGACAAUGGUGUUUG
DNA 1: GATCGTCGGACTGTAGAACTC
DNA 2: TTGGCACCCGAGAATTCCA
modifications: constant regions annealed to DNA blockers; guide miR-122 5' phosphate
B9: GCGTCTCG (ssRNA)
RNA 1: GAGUUCUACAGUCCGACGAUCCCAACGCGUCUCGCACCUGGAAUUCUCGGGUGCCAA
RNA 2: UGGAGUGUGACAAUGGUGUUUG
DNA 1: GATCGTCGGACTGTAGAACTC
DNA 2: TTGGCACCCGAGAATTCCA
modifications: constant regions annealed to DNA blockers; guide miR-122 5' phosphate
B10: GTGTCCTG (ssRNA)
RNA 1: GAGUUCUACAGUCCGACGAUCCCAACGUGUCCUGCACCUGGAAUUCUCGGGUGCCAA
RNA 2: UGGAGUGUGACAAUGGUGUUUG
DNA 1: GATCGTCGGACTGTAGAACTC
DNA 2: TTGGCACCCGAGAATTCCA
modifications: constant regions annealed to DNA blockers; guide miR-122 5' phosphate
B11: GCGTTTTG (ssRNA)
RNA 1: GAGUUCUACAGUCCGACGAUCCCAACGCGUUUUGCACCUGGAAUUCUCGGGUGCCAA
RNA 2: UGGAGUGUGACAAUGGUGUUUG
DNA 1: GATCGTCGGACTGTAGAACTC
DNA 2: TTGGCACCCGAGAATTCCA
modifications: constant regions annealed to DNA blockers; guide miR-122 5' phosphate
B12: ATATTTTG (ssRNA)
RNA 1: GAGUUCUACAGUCCGACGAUCCCAACAUAUUUUGCACCUGGAAUUCUCGGGUGCCAA
RNA 2: UGGAGUGUGACAAUGGUGUUUG
DNA 1: GATCGTCGGACTGTAGAACTC
DNA 2: TTGGCACCCGAGAATTCCA
modifications: constant regions annealed to DNA blockers; guide miR-122 5' phosphate

Sequence of AGO2 L192P (Q9UKV8 whole entry L192P/S387D/S824A/S828D/S831D/S834A): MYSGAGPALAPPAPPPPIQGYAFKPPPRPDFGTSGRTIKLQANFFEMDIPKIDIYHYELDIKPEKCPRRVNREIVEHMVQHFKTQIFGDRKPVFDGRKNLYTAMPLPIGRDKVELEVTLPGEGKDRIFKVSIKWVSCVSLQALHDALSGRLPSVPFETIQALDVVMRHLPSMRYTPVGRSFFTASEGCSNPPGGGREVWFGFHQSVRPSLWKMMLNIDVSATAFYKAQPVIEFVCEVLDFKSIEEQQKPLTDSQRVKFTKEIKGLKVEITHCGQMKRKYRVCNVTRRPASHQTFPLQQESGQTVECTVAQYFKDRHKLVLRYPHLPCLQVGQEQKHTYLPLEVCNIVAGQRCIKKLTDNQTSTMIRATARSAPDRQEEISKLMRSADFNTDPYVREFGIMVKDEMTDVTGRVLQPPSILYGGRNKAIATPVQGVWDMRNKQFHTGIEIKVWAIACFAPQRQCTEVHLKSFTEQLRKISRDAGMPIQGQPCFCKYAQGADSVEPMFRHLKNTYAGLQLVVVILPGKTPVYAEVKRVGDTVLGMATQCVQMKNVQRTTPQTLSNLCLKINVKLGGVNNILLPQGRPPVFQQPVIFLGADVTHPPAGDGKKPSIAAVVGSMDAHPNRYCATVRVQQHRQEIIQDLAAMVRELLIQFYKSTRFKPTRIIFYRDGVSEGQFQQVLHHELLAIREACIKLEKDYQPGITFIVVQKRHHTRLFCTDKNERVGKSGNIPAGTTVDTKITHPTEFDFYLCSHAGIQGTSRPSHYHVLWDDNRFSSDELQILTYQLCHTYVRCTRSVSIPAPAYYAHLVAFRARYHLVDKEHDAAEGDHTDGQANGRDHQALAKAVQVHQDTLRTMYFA
Sequence of AGO2 T357M (Q9UKV8 whole entry T357M/S387D/S824A/S828D/S831D/S834A): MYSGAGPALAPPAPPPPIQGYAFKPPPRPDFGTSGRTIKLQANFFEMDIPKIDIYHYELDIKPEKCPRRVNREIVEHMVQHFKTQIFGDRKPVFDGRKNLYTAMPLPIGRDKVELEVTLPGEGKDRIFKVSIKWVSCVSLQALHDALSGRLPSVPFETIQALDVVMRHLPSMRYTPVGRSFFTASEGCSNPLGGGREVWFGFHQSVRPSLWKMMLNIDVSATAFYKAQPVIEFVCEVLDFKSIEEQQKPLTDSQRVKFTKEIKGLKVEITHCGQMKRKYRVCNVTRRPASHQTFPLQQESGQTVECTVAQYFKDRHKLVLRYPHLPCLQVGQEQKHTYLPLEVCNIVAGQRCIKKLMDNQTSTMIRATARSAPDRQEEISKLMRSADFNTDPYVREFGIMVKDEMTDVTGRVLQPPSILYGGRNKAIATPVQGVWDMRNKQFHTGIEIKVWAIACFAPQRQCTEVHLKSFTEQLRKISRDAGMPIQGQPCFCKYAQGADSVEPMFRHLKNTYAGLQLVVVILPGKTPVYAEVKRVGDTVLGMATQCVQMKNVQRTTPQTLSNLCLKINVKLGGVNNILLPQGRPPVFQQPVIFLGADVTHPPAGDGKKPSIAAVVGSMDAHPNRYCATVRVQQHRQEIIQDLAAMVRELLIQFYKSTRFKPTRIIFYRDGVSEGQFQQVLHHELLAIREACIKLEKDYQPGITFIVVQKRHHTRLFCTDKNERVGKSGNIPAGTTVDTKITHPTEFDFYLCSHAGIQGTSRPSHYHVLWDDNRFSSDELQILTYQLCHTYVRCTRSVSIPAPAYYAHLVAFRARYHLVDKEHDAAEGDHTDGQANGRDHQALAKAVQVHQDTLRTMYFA

One assay addresses AGO2 L192P (Homo sapiens, UniProt Q9UKV8 1-859, L192P;S387D;S824A;S828D;S831D;S834A). Put plainly: RNA Bind-n-Seq (nitrocellulose filter binding and sequencing); miR-122 guide loaded in AGO2; 60 min incubation; 30 mM Tris pH 8.0, 100 mM potassium acetate, 2 mM magnesium acetate, 0.5 mM TCEP, 0.005% NP-40, 0.01 mg/ml yeast tRNA; 3 nM AGO2-miR-122, 100 nM RNA library; 60; high values mean tight binding. Particulars: protein: recombinant; tags: His6 (N-terminal, pFastBac HTA). The gist of the method: (§1)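 His-tagged AGO2 was expressed in Sf9 insect cells by baculovirus, loaded with a synthetic guide RNA, and purified by Ni-NTA and a biotinylated capture oligo. Bound RNA was extracted, reverse-transcribed, barcode-amplified and Illumina-sequenced. Fold enrichment is each sequence's read fraction divided by its input-library read fraction.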
On to B1, for which the binding signal is 0.348 fold enrichment over input.

In the case of B2, the binding signal was 0.349 fold enrichment over input.

With B3, the binding signal is 0.357 fold enrichment over input.

As to B4, the binding signal is 0.354 fold enrichment over input.

As for B5, the binding signal is 0.352 fold enrichment over input.

In the case of B6, the binding signal is 0.377 fold enrichment over input.

As to B7, the binding signal is 0.347 fold enrichment over input.

Take B8: the binding signal was 0.391 fold enrichment over input.

For B9, the binding signal is 0.345 fold enrichment over input.

Consider B10, for which the binding signal was 0.335 fold enrichment over input.

Regarding B11, the binding signal was 0.362 fold enrichment over input.

B12: the binding signal is 0.369 fold enrichment over input.

In the next assay the target is AGO2 A367P (Homo sapiens, UniProt Q9UKV8 1-859, A367P;S387D;S824A;S828D;S831D;S834A). The assay is described as above. To be noted: protein: recombinant; tags: His6 (N-terminal, pFastBac HTA). In a few lines: as §1
Sequence of AGO2 A367P (Q9UKV8 whole entry A367P/S387D/S824A/S828D/S831D/S834A): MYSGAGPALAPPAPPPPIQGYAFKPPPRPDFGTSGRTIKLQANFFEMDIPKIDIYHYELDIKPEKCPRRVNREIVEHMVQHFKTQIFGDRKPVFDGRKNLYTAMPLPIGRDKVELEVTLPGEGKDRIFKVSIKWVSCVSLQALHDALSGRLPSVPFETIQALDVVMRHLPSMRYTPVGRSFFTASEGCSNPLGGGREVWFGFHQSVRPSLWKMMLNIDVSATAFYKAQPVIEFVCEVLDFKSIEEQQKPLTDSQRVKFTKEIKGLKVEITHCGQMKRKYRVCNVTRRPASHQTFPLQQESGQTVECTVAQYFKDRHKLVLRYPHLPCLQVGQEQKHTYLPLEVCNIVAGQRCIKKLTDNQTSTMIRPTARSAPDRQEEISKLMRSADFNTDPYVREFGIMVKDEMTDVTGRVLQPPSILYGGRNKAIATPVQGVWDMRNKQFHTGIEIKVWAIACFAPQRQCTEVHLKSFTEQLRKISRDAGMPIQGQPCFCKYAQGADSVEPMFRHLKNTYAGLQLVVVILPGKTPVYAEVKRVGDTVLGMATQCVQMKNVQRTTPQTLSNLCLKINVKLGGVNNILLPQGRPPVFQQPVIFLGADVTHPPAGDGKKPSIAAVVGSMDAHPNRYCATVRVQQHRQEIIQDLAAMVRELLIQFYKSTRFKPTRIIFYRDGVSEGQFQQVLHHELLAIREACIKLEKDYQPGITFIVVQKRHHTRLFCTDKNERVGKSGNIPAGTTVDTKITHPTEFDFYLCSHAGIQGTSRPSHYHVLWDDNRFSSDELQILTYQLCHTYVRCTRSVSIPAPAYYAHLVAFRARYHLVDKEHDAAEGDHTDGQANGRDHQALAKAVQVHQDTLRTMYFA
For B1, the binding signal was 0.135 fold enrichment over input.

As to B3, the binding signal was 0.128 fold enrichment over input.

As for B4, the binding signal was 0.122 fold enrichment over input.

For the molecule B5, the binding signal was 0.132 fold enrichment over input.

On to B6, for which the binding signal was 0.137 fold enrichment over input.

As to B7, the binding signal was 0.134 fold enrichment over input.

Turning to B8, the binding signal was 0.155 fold enrichment over input.

As to B9, the binding signal was 0.138 fold enrichment over input.

As for B10, the binding signal is 0.124 fold enrichment over input.

Take B11: the binding signal is 0.136 fold enrichment over input.

As to B12, the binding signal is 0.149 fold enrichment over input.

In another assay the target is AGO2 T357M (Homo sapiens, UniProt Q9UKV8 1-859, T357M;S387D;S824A;S828D;S831D;S834A). The description is as above. To be noted: protein: recombinant; tags: His6 (N-terminal, pFastBac HTA). In a few lines:
as §1
Take B1: the binding signal is 0.496 fold enrichment over input.

Take B2: the binding signal was 0.475 fold enrichment over input.

For the molecule B3, the binding signal was 0.449 fold enrichment over input.

Take B4: the binding signal was 0.399 fold enrichment over input.

Take B5: the binding signal was 0.47 fold enrichment over input.

In the case of B6, the binding signal was 0.463 fold enrichment over input.

For B7, the binding signal was 0.37 fold enrichment over input.

Consider B8, for which the binding signal was 0.524 fold enrichment over input.

B9: the binding signal was 0.498 fold enrichment over input.

For the molecule B10, the binding signal was 0.452 fold enrichment over input.

On to B11, for which the binding signal is 0.536 fold enrichment over input.

With B12, the binding signal is 0.584 fold enrichment over input.
